Here are results for four molecules from PubChem BioAssay (EPA / NIEHS).

Activity calls are given as the source filed them. Rule for the calls: active = hit-call score of the fitted dose curve at least 0.9, where 1 is the maximum; inactive = score below 0.9.

Holding throughout (conditions): mRNA level, 48 h; actives raise or lower the signal
Read-out in assay [1]: Insulin Like Growth Factor 1 (IGF1), IGF1 (gene 3479)
As to the kind of experiment: LTEA_HepaRG_IGF1: Life Technologies and Expression Analysis (LTEA) Assay for Insulin Like Growth Factor 1 (IGF1) using HepaRG (AID 2283506). An outline of the steps: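 Endpoint: IGF1 mRNA change by qRT-PCR, housekeeping-normalized, fitted bidirectionally relative to 0.5% DMSO vehicle. Human HepaRG cells were treated 48 h in serum-free induction medium, eight half-log concentrations topping at 100 uM.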

Read-out in assay [2]: Intercellular Adhesion Molecule 1 (ICAM1), ICAM1 (gene 3383)
As to the kind of experiment: LTEA_HepaRG_ICAM1: Life Technologies and Expression Analysis (LTEA) Assay for Intercellular Adhesion Molecule 1 (ICAM1) using HepaRG (AID 2283507). Summed up:
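Differentiated human HepaRG cells in serum-free induction medium exposed 48 h in duplicate to 8 half-log concentrations (top 100 uM, 0.5% DMSO). ICAM1 mRNA quantified by TaqMan qRT-PCR, normalized to ACTB, GAPDH and POLR2A; bidirectional fitting versus DMSO.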

Read-out in assay [3]: Insulin-like growth factor-binding protein 1 (IGFBP1), IGFBP1 (gene 3484)
As to the kind of experiment: LTEA_HepaRG_IGFBP1: Life Technologies and Expression Analysis (LTEA) Assay for Insulin-like growth factor-binding protein 1 (IGFBP1) using HepaRG (AID 2283508). Summed up:
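HepaRG cells, plated 48 h then switched to serum-free induction medium, exposed in duplicate for 48 h to 8-point half-log series from 100 uM in 0.5% DMSO. mRNA measured by qRT-PCR, normalized to ACTB/GAPDH/POLR2A; bidirectional fit versus DMSO.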

Read-out in assay [4]: Interleukin 6 Receptor (IL6R), IL6R (gene 3570)
As to the kind of experiment: LTEA_HepaRG_IL6R: Life Technologies and Expression Analysis (LTEA) Assay for Interleukin 6 Receptor (IL6R) using HepaRG (AID 2283510). An outline of the steps: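 In this HepaRG screen, test chemicals act on cells for 48 h at up to 100 uM (eight half-log points, duplicate wells). IL6R expression is quantified by qRT-PCR after normalization to ACTB, GAPDH and POLR2A, with DMSO as baseline.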

Read-out in assay [5]: Potassium channel subfamily K member 1 (KCNK1), KCNK1 (gene 3775)
As to the kind of experiment: LTEA_HepaRG_KCNK1: Life Technologies and Expression Analysis (LTEA) Assay for Potassium channel subfamily K member 1 (KCNK1) using HepaRG (AID 2283511). An outline of the steps:
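KCNK1 transcript measured by TaqMan qRT-PCR against three housekeeping genes, after HepaRG cells were treated 48 h with eight half-log concentrations (top 100 uM, 0.5% DMSO). Curves fitted bidirectionally relative to vehicle.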

Read-out in assay [6]: Keratin 19 (KRT19), KRT19 (gene 3880)
As to the kind of experiment: LTEA_HepaRG_KRT19: Life Technologies and Expression Analysis (LTEA) Assay for Keratin 19 (KRT19) using HepaRG (AID 2283512). Summed up: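 Differentiated HepaRG cells in serum-free induction medium, exposed 48 h in duplicate to 8 half-log concentrations up to 100 uM in 0.5% DMSO. KRT19 mRNA by qRT-PCR, normalized to ACTB, GAPDH, POLR2A; bidirectional fit vs DMSO.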

Read-out in assay [7]: JUN Transcription Factor, JUN (gene 3725)
In words: LTEA_HepaRG_JUN: Life Technologies and Expression Analysis (LTEA) Assay for JUN Transcription Factor using HepaRG (AID 2283513). Summed up: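 Gene-expression endpoint: JUN mRNA (qRT-PCR, normalized to three reference genes) in HepaRG cultures treated 48 h with chemicals, duplicate wells, 100 uM maximum with half-log dilutions; bidirectional fitting relative to 0.5% DMSO.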

Read-out in assay [8]: Lipase C (LIPC), LIPC (gene 3990)
In words: LTEA_HepaRG_LIPC: Life Technologies and Expression Analysis (LTEA) Assay for Lipase C (LIPC) using HepaRG (AID 2283514). Summed up: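 LIPC expression was quantified by qRT-PCR against three housekeeping genes (ACTB, GAPDH, POLR2A). Differentiated human HepaRG cells received eight half-log doses (top 100 uM, 0.5% DMSO) in duplicate for 48 h; fitting bidirectional relative to DMSO.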

Read-out in assay [9]: Lipoprotein lipase (LPL), LPL (gene 4023)
In words: LTEA_HepaRG_LPL: Life Technologies and Expression Analysis (LTEA) Assay for Lipoprotein lipase (LPL) using HepaRG (AID 2283515). An outline of the steps: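 LPL transcript levels quantified by TaqMan qRT-PCR against three housekeeping genes after 48 h chemical treatment of HepaRG cells. Eight-point half-log series from 100 uM in 0.5% DMSO, tested in duplicate; bidirectional fitting versus vehicle.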

Read-out in assay [10]: MicroRNA 122 (MIR122), gene 406906
In words: LTEA_HepaRG_MIR122: Life Technologies and Expression Analysis (LTEA) Assay for MicroRNA 122 (MIR122) using HepaRG (AID 2283516). Note: the transcript read is the microRNA miR-122. An outline of the steps: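 Changes in transcript abundance, up or down relative to 0.5% DMSO vehicle, were scored after 48 h chemical treatment of HepaRG cells (maximum 100 uM). Quantification used TaqMan qRT-PCR normalized to housekeeping genes.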

Read-out in assay [11]: matrix metalloproteinase-10 (MMP10), MMP10 (gene 4319)
As to the kind of experiment: LTEA_HepaRG_MMP10: Life Technologies and Expression Analysis (LTEA) Assay for matrix metalloproteinase-10 (MMP10) using HepaRG (AID 2283517). An outline of the steps:
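Expression measured by TaqMan qRT-PCR with ACTB/GAPDH/POLR2A normalisation after 48 h chemical exposure of HepaRG cells. Eight half-log concentrations, top 100 uM, 0.5% DMSO vehicle, duplicates; gain or loss fitted against vehicle.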

Read-out in another assay: MYC, MYC (gene 4609)
In words: LTEA_HepaRG_MYC: Life Technologies and Expression Analysis (LTEA) Assay for MYC using HepaRG (AID 2283518). Summed up:
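Differentiated HepaRG cells exposed 48 h in serum-free induction medium to 8 concentrations (top 100 uM, half-log steps; 0.5% DMSO), duplicate. MYC mRNA measured by Fluidigm qRT-PCR, normalized to ACTB, GAPDH, POLR2A; bidirectional fit versus DMSO.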

Read-out in assay [12]: Paternally Expressed 10 (PEG10), PEG10 (gene 23089)
As to the kind of experiment: LTEA_HepaRG_PEG10: Life Technologies and Expression Analysis (LTEA) Assay for Paternally Expressed 10 (PEG10) using HepaRG (AID 2283520). Summed up: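 After 48 h exposure of differentiated HepaRG cells (0.5% DMSO vehicle, eight concentrations up to 100 uM, duplicates), PEG10 mRNA was measured by TaqMan qRT-PCR. Values were normalised to endogenous control genes and analysed bidirectionally against vehicle.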

Read-out in assay [13]: Protein phosphatase 2A (PPP2R4), PTPA (gene 5524)
As to the kind of experiment: LTEA_HepaRG_PPP2R4: Life Technologies and Expression Analysis (LTEA) Assay for Protein phosphatase 2A (PPP2R4) using HepaRG (AID 2283522). An outline of the steps: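 Using HepaRG cultures maintained in 0.5% DMSO, chemicals are tested 48 h at up to 100 uM in duplicate. Induction or suppression of PPP2R4 mRNA, measured by qRT-PCR, is fitted bidirectionally against the vehicle baseline.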

Read-out in assay [14]: Phosphatase and tensin (PTEN), PTEN (gene 5728)
As to the kind of experiment: LTEA_HepaRG_PTEN: Life Technologies and Expression Analysis (LTEA) Assay for Phosphatase and tensin (PTEN) using HepaRG (AID 2283523). An outline of the steps: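 Read-out: TaqMan qRT-PCR of PTEN transcript, normalized to three housekeeping genes, fitted in both directions against 0.5% DMSO. Differentiated human HepaRG cultures received chemicals for 48 h, eight-point half-log series topping at 100 uM.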

Read-out in assay [15]: solute carrier (SLC22A1), SLC22A1 (gene 6580)
In words: LTEA_HepaRG_SLC22A1: Life Technologies and Expression Analysis (LTEA) Assay for solute carrier (SLC22A1) using HepaRG (AID 2283524). Summed up:
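Transcript level of SLC22A1 quantified by qRT-PCR (normalized to three housekeeping genes) after 48 h chemical exposure of HepaRG cells, eight concentrations up to 100 µM, half-log steps, 0.5% DMSO vehicle. Gain or loss relative to DMSO fitted bidirectionally.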

Read-out in assay [16]: Pyruvate Dehydrogenase Kinase 4 (PDK4), PDK4 (gene 5166)
As to the kind of experiment: LTEA_HepaRG_PDK4: Life Technologies and Expression Analysis (LTEA) Assay for Pyruvate Dehydrogenase Kinase 4 (PDK4) using HepaRG (AID 2283525). Summed up:
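Readout is qRT-PCR of PDK4 transcript, normalized to three housekeeping genes, with bidirectional fitting against 0.5% DMSO vehicle. Differentiated HepaRG cells were treated 48 h in serum-free induction medium, duplicate wells, eight-point half-log series topping at 100 uM.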

Read-out in assay [17]: Nuclear factor NF-kappa-B p105 subunit (Homo sapiens) (UniProt P19838)
In words: LTEA_HepaRG_NFKB1: Life Technologies and Expression Analysis (LTEA) Assay for Nuclear Factor Kappa B Subunit 1 (NFKB1) using HepaRG (AID 2283521).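 Note: TaqMan qRT-PCR transcript normalised to ACTB GAPDH and POLR2A housekeeping genes.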 Summed up:
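Differentiated human HepaRG cells in serum-free induction medium with 0.5% DMSO were exposed for 48 h to eight half-log concentrations, top 100 uM, in duplicate. NFKB1 mRNA measured by Fluidigm TaqMan qRT-PCR, normalised to ACTB, GAPDH and POLR2A; bidirectional fit versus DMSO.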

Read-out in assay [18]: matrix metalloproteinase-3 (MMP3), MMP3 (gene 4314)
In words: LTEA_HepaRG_MMP3: Life Technologies and Expression Analysis (LTEA) Assay for matrix metalloproteinase-3 (MMP3) using HepaRG (AID 2283519). An outline of the steps:
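Fluidigm-based TaqMan qRT-PCR, normalized to ACTB, GAPDH and POLR2A and fitted bidirectionally versus 0.5% DMSO, measured transcript levels. Treatment: duplicate 48 h exposures of HepaRG cells, ~100,000/well, to eight half-log concentrations topping at 100 uM.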

Sequence of Nuclear factor NF-kappa-B p105 subunit (Homo sapiens) (P19838 whole entry, looked up): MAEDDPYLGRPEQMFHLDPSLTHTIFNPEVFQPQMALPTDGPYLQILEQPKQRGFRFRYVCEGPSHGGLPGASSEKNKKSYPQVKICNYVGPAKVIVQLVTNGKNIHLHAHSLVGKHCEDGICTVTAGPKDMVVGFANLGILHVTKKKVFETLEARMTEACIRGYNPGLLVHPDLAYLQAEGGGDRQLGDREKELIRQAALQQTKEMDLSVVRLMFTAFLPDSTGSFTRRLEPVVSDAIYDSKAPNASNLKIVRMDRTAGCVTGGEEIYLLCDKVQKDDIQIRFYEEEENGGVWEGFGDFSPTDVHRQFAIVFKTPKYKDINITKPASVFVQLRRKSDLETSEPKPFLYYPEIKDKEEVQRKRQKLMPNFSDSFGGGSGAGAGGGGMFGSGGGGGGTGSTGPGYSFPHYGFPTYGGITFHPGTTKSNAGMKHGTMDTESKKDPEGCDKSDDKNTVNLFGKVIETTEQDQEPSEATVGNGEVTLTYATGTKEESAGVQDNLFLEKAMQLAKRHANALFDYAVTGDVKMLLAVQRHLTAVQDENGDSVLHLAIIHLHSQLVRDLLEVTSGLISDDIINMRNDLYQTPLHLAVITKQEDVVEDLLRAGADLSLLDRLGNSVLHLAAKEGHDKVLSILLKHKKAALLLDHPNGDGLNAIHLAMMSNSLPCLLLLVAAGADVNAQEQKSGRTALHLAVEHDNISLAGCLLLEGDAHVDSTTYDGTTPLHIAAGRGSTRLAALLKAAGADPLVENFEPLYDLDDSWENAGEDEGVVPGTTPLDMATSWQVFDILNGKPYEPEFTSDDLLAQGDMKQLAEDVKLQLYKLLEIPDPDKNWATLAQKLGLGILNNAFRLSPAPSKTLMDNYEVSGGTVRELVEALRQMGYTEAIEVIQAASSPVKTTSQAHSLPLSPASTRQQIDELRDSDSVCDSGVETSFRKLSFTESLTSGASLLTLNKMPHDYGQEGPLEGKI

As for `CC/C(=C\C(=N/O)C(N)=O)C(C)[N+](=O)[O-]` (stereo unspecified), the molecule was classed as inactive in assay [1], in assay [2], in assay [3], in assay [4], in [5] and in [6]. The outcome is “inactive” in assay [7]; “inactive” in assay [8]; “inactive” in assay [9]; “inactive” in assay [10]; “inactive” in assay [11]; “inactive” with MYC, MYC (gene 4609). Besides, the outcome in assay [12], in [13], in assay [14], in assay [15] and in [16] was inactive.
As to `CC(O)CN(CCN(CC(C)O)CC(C)O)CC(C)O` (stereo unspecified), the call in [1], in [2], in [3], in assay [4], in assay [5] and in assay [6] was inactive. Also, the outcome in [8] is “inactive”; in [9] it was “inactive”; in [10] it was “inactive”; in assay [11], “inactive”; with MYC, MYC (gene 4609), “inactive”; in assay [12] it was “inactive”. For the same molecule, the outcome in assay [17], in assay [14], in [15] and in assay [16] was inactive. Further, in assay [13], the AC50 is 12.5 µM (active).
For the molecule `C[C@](N)(Cc1ccc(O)c(O)c1)C(=O)O`, the molecule was called inactive in [1], in assay [2], in assay [3], in assay [4], in assay [5] and in [8]. Also, the outcome in assay [9] is “inactive”; in [10], “inactive”; in assay [11] it was “inactive”; with MYC, MYC (gene 4609) it was “inactive”; in assay [12], “inactive”; in assay [17], “inactive”. For the same molecule, the outcome in assay [13], in assay [14], in [15] and in assay [16] was inactive.
For the molecule `CC1(C)C(=O)N(Br)C(=O)N1Br`, the molecule was called inactive in [1], in assay [2], in assay [3], in [4], in [5] and in assay [8]. For the same molecule, the outcome in [9] was “inactive”; in [10], “inactive”; in [11], “inactive”; with MYC, MYC (gene 4609), “inactive”; in assay [18] it was “inactive”; in [12] it was “inactive”. In addition, the outcome in assay [13], in [14], in [15] and in assay [16] was inactive.
